Shn3 3UTR inh: Schnurri-3 reporter inhibition in Clone20 osteoblasts. Clone20 osteoblast Shn3 3'UTR firefly luciferase, 24 h. inhibition, % at 12.5 µM. actives 0.52% (n = 360,000). AID 588674;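 active means mean inhibition of at least 75% with every replicate also reaching 75%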
TROY signal inh: TROY signaling inhibition. Q293 LMP1-TROYcd NF-kB luciferase reporter, 4 h. inhibition, % at 10 µM. actives 0.98% (n = 360,000);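 active means compounds whose plate-normalised and pattern-corrected inhibition of the luciferase reporter signal at the single screening dose is 50% or more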
TWEAK-Fn14 inh: inhibitors of TWEAK-Fn14 interaction signaling. TWEAK-stimulated Fn14 reporter cells, luciferase luminescence, 8 h. inhibition, % at 10 µM. actives 2% (n = 360,000); in the data active means inhibition above about 50%
Peg3 prom inh: inhibitors of Peg3 promoter | AID 588405 | actives 1.7% (n = 360,000) | inhibition, % at 20 µM | HeLa PEG-Prom luciferase reporter, luminescence, overnight;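 active means inhibition of at least 50% at 20 µM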
TRPM1 prom inh: inhibitors of MITF-driven TRPM1 promoter in melanoma cells. SK-MEL-5 TRPM1 promoter luciferase, 24 h. inhibition, % at 12.5 µM. actives 0.83% (n = 330,000);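 active means mean inhibition across replicates of 60% or more, whatever share of single replicates reaches that level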
LMP1 NFkB inh: inhibitors of Epstein-Barr LMP1-induced NF-kappaB reporter; AID 504558; LMP1-induced NF-kappaB luciferase reporter cells, luminescence; inhibition, % at 12.5 µM; actives 0.69% (n = 350,000); in the data active means inhibition above about 41%
Hits are given with their value; . = inactive; / = no result given. Sampled rows, rich in hits. Any-hit rate of the full collection: about 4.1%.

SMILES	Shn3 3UTR inh	TROY signal inh	TWEAK-Fn14 inh	Peg3 prom inh	TRPM1 prom inh	LMP1 NFkB inh
Cc1ccc(Nc2nc3nonc3[nH]c2=O)cc1Cl	.	.	59	.	.	.
CCN(CC)CCn1c(=N)n(CCO)c2ccccc21	.	.	.	.	.	.
CNc1ccc(/C=C2\COc3ccccc3C2=O)cc1[N+](=O)[O-]	.	.	.	.	.	.
C/C(=N\Nc1nc2ccc(Cl)cc2o1)c1ccccc1	/	.	.	.	/	/
CCN1CCN(Cc2ccc(NC(=O)c3ccc(C)c(NC(=O)c4csc(-c5ccncc5)n4)c3)cc2C(F)(F)F)CC1	.	.	.	.	.	.
O=C(NCCCl)Nc1cc([N+](=O)[O-])ccc1Cl	.	61.9	.	.	.	.
CCn1c(=O)c(=O)[nH]c2cc(C(=O)NCc3ccc(F)cc3)ccc21	.	.	.	.	.	.
Cc1cc(C(F)(F)F)nn1CC(=O)NNC(=S)Nc1ccc(F)cc1	.	.	.	.	.	.
COc1cc(NC(=O)c2ccno2)cc(C(=O)Nc2cccc(C(F)(F)F)c2)c1	.	.	.	.	.	.
O=C(O)CCC(=O)Nc1cccc(-c2csc(-c3ccccc3)n2)c1	.	.	57.3	.	.	.
CCC(=O)Nc1cccc(-c2cnc3ccccc3n2)c1	.	.	.	.	.	.
CC1CCC/C(=C(\C#N)c2nc(-c3cc4ccccc4oc3=O)cs2)C1 (stereo not drawn)	.	65.8	63.8	.	.	.
NC(=S)n1[nH]c(-c2ccc([N+](=O)[O-])cc2)c(N=Nc2cccc([N+](=O)[O-])c2)c1=O	.	64	71	.	.	.
CC(C)c1ccc(Oc2cccc3c2S(=O)(=O)N(C2CCCC2)CC(COCc2ccccc2)O3)cc1 (stereo not drawn)	86.5	.	.	.	.	.
CCc1nnc(NC(=O)c2nc(S(=O)(=O)Cc3ccccc3)ncc2Cl)s1	98.3	.	97.1	104.1	79.8	.
COc1cc(C(=O)Oc2ccccc2/C=N/NC(=O)c2ccc(Cl)cc2)cc(OC)c1OC	.	.	.	.	.	.
O=C(OCc1nc2ccc(Cl)cc2n1CCO)c1ccccc1	.	.	.	.	.	.
COCCn1c(C)cc(/C=C2/SC(=O)N(CC(=O)N3CCCC3)C2=O)c1C	.	.	.	.	.	.
CCOC(=O)c1cccc(NC2c3ccccc3C(=O)N2Cc2ccco2)c1 (stereo not drawn)	90.4	.	.	.	.	.
COc1ccccc1CNC(=O)CN1CCN(c2ccc(C(C)=O)cc2)CC1	.	.	.	.	.	.
CCN(CC)CCCNC(=O)c1[nH]c2ccccc2c1Sc1ccc(Cl)cc1	.	.	.	65	.	.
Cc1cccc(NC(=O)C2CCCN(S(=O)(=O)c3cccs3)C2)c1C (stereo not drawn)	.	.	.	.	.	.
Cn1cc([N+](=O)[O-])c(C(=O)Nc2cc(Oc3ccccc3)cc([N+](=O)[O-])c2)n1	96	.	.	104	82	.
CCS(=O)(=O)c1ncc(Cl)c(C(=O)Nc2ccc(C)cc2)n1	.	67.0	89.8	100.5	69.7	.
O=C1N=C(N2CCC(Cc3ccccc3)CC2)S/C1=C/c1cn[nH]c1-c1ccccc1	.	.	76.8	.	.	.
SMILES	Shn3 3UTR inh	TROY signal inh	TWEAK-Fn14 inh	Peg3 prom inh	TRPM1 prom inh	LMP1 NFkB inh
O=C(NN=Cc1ccc(Cl)cc1Cl)c1ccccc1	.	.	.	.	/	.
CN1CCCN(c2ncnc3scc(-c4ccc(F)cc4)c23)CC1	.	.	.	.	.	.
Cc1cc(C)c(C)c(S(=O)(=O)ON2C(=O)c3ccccc3C2=O)c1C	.	.	.	89	.	.
COC(=O)/C=C/C(=O)Nc1cccc(C(F)(F)F)c1	.	.	51	.	.	43
CCN(CC)S(=O)(=O)c1cc(NC(=O)CSc2nc3c(cc2C#N)C(=O)CC(C)(C)C3)ccc1C	.	.	55	54	.	.
Cc1ccc(S(=O)(=O)N2[C@@H](c3cccc(Cl)c3)C(C(=O)O)=CC[C@H]2c2ccc(Cl)cc2)cc1	.	.	.	.	.	.
Cc1csc(NC(=O)CCCNC(=O)c2ccc(Cl)cc2)n1	.	.	.	.	.	.
CN1CCN(c2cc(-c3cc(O)c4ncccc4c3)ccn2)CC1	.	.	.	.	.	.
C/C(=N\NC(=O)c1cc(C2CC2)nc2ccccc12)c1ccc(C)s1	.	.	.	.	.	.
COC(=O)c1nn(-c2nc(-c3cccc(OC)c3)cc(C(F)(F)F)n2)cc1[N+](=O)[O-]	.	58	.	.	.	.
COc1cnn(-c2ccc(C)cc2)c(=O)c1SCc1ccccc1	.	.	.	.	.	47
CCSc1ccc(-c2ccc(C)cc2)nn1	.	.	.	.	.	.
Cc1ccc2oc(-c3ccco3)nc2c1	.	.	.	.	.	.
O=C(Nc1nc(-c2nc3ccccc3s2)cs1)c1ccc(S(=O)(=O)N2CCOCC2)cc1	.	64	78	.	.	.
CC(=O)c1ccc(N2CCN(c3ncccn3)CC2)c([N+](=O)[O-])c1	.	.	.	.	.	.
O=C1c2ccccc2C(=O)c2cc(N3CCCCC3)ccc21	.	82.8	101.4	.	.	44.8
Cc1cccc(N2CCN(CCCNC(=O)C3CCCN(c4ncnc5c4nc4n5CCCCC4)C3)CC2C)c1 (stereo not drawn)	.	.	.	60	.	.
CS(=O)(=O)c1ccc(Cl)c(NC(=O)c2cccc(-n3cnnn3)c2)c1	.	.	.	.	.	.
COc1cc(OC)cc(C2=NCCN2)c1	.	.	.	.	.	.
CCOC(=O)c1c2c(n(-c3ccc(OC)cc3)c1C)C(=O)C(=O)c1ccccc1-2	97	61	107	102	94	87
C=CCOc1ccccc1C(=O)/C=C1/C(=O)Nc2ccccc21	.	.	.	76	.	.
COc1ccc(S(=O)(=O)N2CCN(CC(=O)Nc3ccc(C)c(F)c3)CC2)cc1	.	.	.	.	.	50.1
O=C(NCc1ccncc1)c1ccc(NS(=O)(=O)c2ccccc2)cc1	.	.	.	.	.	.
O=C(Nc1c(Br)cc2c(c1Br)Cc1ccccc1-2)C(Cl)Cl	.	.	.	.	.	.
Nc1ccccc1Oc1c(F)c(F)c(Oc2ccccc2N)c(F)c1F	.	.	.	.	.	.
SMILES	Shn3 3UTR inh	TROY signal inh	TWEAK-Fn14 inh	Peg3 prom inh	TRPM1 prom inh	LMP1 NFkB inh
CC(NC(=O)COC(=O)c1ccc([N+](=O)[O-])o1)c1ccccc1 (stereo not drawn)	.	.	.	.	.	.
COc1ccc(C(CNC(=O)c2ccc(S(=O)(=O)N3CC(C)CC(C)C3)cc2)N(C)C)cc1 (stereo not drawn)	.	.	.	71	.	.
COc1ccccc1N1CCN(c2ccc(-c3ccccc3)nn2)CC1	.	65.7	70.8	.	.	69.6
COc1ccc(OCC(=O)NNc2c3ccccc3nc3ccccc23)cc1	.	.	57	.	.	.
COc1ccc(C(=O)/C=C2/C(=O)Nc3ccccc32)c(OC)c1	.	.	.	103	.	.
COc1ccc(CCn2c(S)nc3ccccc3c2=O)cc1	.	.	.	.	.	.
O=C(/C=C/c1ccccc1)c1ccc(NC2=NCCCS2)cc1	.	.	.	.	.	.

Screens (PubChem)
